KCNQ2 pot – enhances the rat KCNQ2 potassium channel | AID 2239 | 0.54% of 310,000 active | O88943 | CHO-K1 KCNQ2, FluxOR thallium flux fluorescence; active compounds read high | B-score at 10 µM;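 active = fluorescence ratio B-score at least 3 SD of library B-scores, with initial fluorescence B-score within 3 of them, cut at about 5.3 in these data; same plate scores as AID 2156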;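 note: B-score of peak minus minimum over baseline fluorescence ratio after K+ and Tl+ stimulus; positive B-score means potentiation of KCNQ2 with more thallium influx and brighter signal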
KCNQ2 block – inhibitors of rat KCNQ2 potassium channel; O88943; CHO-K1 KCNQ2, FluxOR thallium flux, 20 min; active compounds read low; B-score at 10 µM; 1.1% of 310,000 active;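 active = fluorescence ratio B-score at most minus 3 library SDs, with starting brightness B-score within 2 library SDs, cut at about -5.5 in these data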
KCNQ2 block conf – confirmation of rat KCNQ2 potassium channel inhibitors; activity change, negative = inhibition, % at 10 µM; shares compounds with KCNQ2 block; KCNQ2-expressing cells, thallium flux, inhibition; active compounds read low; 57% of 1,000 active;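 note: 0% = vehicle wells and values are ratio percent relative to vehicle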
KCNQ1 spec – KCNQ2 inhibitor that also affects human KCNQ1 channel | shares compounds with KCNQ2 block | KCNQ1-expressing cells, FluxOR thallium flux fluorescence; active compounds read low | activity change, negative = inhibition, % at 10 µM | 15% of 1,000 active | AID 493026;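 active = activity change at least 3 SD of negative controls below their mean in both duplicate wells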;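 note: CHO cells stably transfected with KCNQ1 and depolarized by potassium stimulus; peak minus minimum fluorescence over baseline after thallium addition; 0% = vehicle negative control and -100% = blank without thallium stimulus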
Target sequence (P51787 whole entry, looked up): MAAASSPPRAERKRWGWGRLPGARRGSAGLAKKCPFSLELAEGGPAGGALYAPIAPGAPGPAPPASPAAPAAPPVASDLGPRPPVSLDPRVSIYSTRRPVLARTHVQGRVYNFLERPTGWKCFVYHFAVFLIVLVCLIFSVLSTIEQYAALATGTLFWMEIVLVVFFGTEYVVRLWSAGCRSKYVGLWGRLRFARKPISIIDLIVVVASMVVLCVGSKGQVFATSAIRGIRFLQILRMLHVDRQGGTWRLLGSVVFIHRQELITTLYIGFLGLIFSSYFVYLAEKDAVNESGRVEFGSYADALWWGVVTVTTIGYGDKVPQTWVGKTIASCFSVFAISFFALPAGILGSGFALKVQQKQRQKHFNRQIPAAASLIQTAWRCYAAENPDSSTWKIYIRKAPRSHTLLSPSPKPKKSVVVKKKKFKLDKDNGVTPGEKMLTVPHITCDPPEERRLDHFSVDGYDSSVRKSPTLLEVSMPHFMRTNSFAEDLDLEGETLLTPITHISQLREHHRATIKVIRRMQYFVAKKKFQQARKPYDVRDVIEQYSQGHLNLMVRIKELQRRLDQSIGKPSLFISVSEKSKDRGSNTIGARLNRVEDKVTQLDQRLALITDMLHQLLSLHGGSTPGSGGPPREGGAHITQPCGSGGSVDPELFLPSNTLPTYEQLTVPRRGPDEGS
CHO parental ctr – counter-screen for KCNQ2 inhibitors: effect in parental CHO cells; shares compounds with KCNQ2 block; thallium flux counter-screen; active compounds read low; activity change, % at 10 µM; 14% of 1,000 active; AID 493029;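 note: 0% = vehicle negative controls with stimulus buffer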
KCNQ2 patch conf – rat KCNQ2 inhibition confirmed by electrophysiology | shares compounds with KCNQ2 block | KCNQ2-expressing cells, automated patch clamp current | calls only at 10 µM | 49% of 550 active | AID 588531
An asterisk follows results filed as active; i = inactive; · = not tested or not shown; + = active, no number. Compounds with a hit are over-represented: about 1.6% of the library has one in this group of screens. Unless noted, the rule behind the calls is not given here.

SMILES	KCNQ2 pot	KCNQ2 block	KCNQ2 block conf	KCNQ1 spec	CHO parental ctr	others
NC(=O)C1CC(O)CN1c1nc(CN2CCOCC2)nc2scc(-c3ccccc3)c12 (configuration not stated)	-8.89	-8.89*	i	i	i
COc1cc(S(=O)(=O)NCc2ccc3c(c2)OCO3)ccc1F	0.47	i	·	·	·
COc1cccc(C=O)c1OCCN1C(=O)c2ccccc2C1=O	0.43	i	·	·	·
Cn1c2ccccc2c2cc(/C=N/NC(=O)c3cc(O)cc(O)c3)ccc21	·	i	·	·	·
O=C(CSc1nc2ccccc2c(=O)n1NC(=O)c1ccccc1)c1ccccc1	-11.7	-11.7*	-15.5%*	i	i	KCNQ2 patch conf=+
CCN(CC(=O)NCc1cccs1)C(=O)c1ccc(NS(=O)(=O)c2ccc(C(C)=O)cc2)cc1	·	i	·	·	·
CCOc1ccccc1NC(=O)C(NCCc1ccc(OC)cc1)c1ccccc1 (configuration not stated)	·	i	·	·	·
COc1cccc(CN2CC(C(=O)NCC3CCOCC3)CCC2=O)c1 (configuration not stated)	0.02	i	·	·	·
COc1ccc(S(=O)(=O)NC(C)C(=O)NCCN2CCOCC2)cc1Cl (configuration not stated)	·	i	·	·	·
C=CCn1c(NCc2ccccc2OC)nc2ccccc21	·	i	·	·	·
OC(CNCc1ccc(Cl)cc1)(c1ccccc1)c1ccc(F)cc1 (configuration not stated)	-7.2	-7.2*	-33.0%*	-34.0%*	-31.5%*	KCNQ2 patch conf=i
COc1cccc(OCc2cc(C(=O)NCC3CCCCC3)no2)c1	·	i	·	·	·
C=CCn1c(=O)c(C(=O)Nc2ccc(C)cn2)c(O)c2ccccc21	·	i	·	·	·
O=C(CN1CCc2ccccc2C1)Nc1ccc(F)cc1F	·	i	·	·	·
CCOc1ccc2c(c1)C(C)=CC(C)(C)N2S(=O)(=O)c1ccc(F)cc1	·	i	·	·	·
Cc1cccc(OCCC(=O)Nc2ccc(Cl)cc2F)c1	2.85	i	·	·	·
CC(C)(C)c1ccc(C(=O)NC2CCN(Cc3ccccc3)CC2)cc1	1.13	i	·	·	·
COc1ccc(C(=O)CCN2CCc3cc(OC)c(OC)cc3C2)cc1	-9.62	-9.62*	-32.0%*	i	i	KCNQ2 patch conf=i
CCCCOC(=O)/C(=C/C=C/c1ccccc1)NC(=O)c1ccccc1	-6.86	-6.86*	-25.0%*	i	i	KCNQ2 patch conf=i
COc1cccc(NC(=O)CN(C)C(=O)c2cc(-c3ccco3)nc3ccccc23)c1	·	i	·	·	·
O=C(Cn1cc(C(F)(F)F)cc(Cl)c1=O)Nc1ccc(N2CCOCC2)cc1	2.18	i	·	·	·
Cc1cc(NC2CCCCC2)nc(NCc2ccccc2)n1	-8.31	-8.31*	i	i	i
Cc1ccc(-n2c(SCC(=O)Nc3ccc4c5c(cccc35)CC4)nc(O)cc2=O)cc1	2.31	i	·	·	·
CC1CCC(=C(C#N)c2nc(-c3cc4ccccc4oc3=O)cs2)CC1 (configuration not stated)	-8.52	-8.52*	i	i	i
O=C(NCc1ccccc1)c1cccc(COc2ccccc2Cl)c1	-11.5	-11.5*	i	i	i
SMILES	KCNQ2 pot	KCNQ2 block	KCNQ2 block conf	KCNQ1 spec	CHO parental ctr	others
Cc1ccc(NC(=O)c2ccc(Cl)cc2Cl)cc1O	1.06	i	·	·	·
CCCCN(CC)CCNC(=O)c1cc2c(-c3ccc(Cl)cc3)nn(C)c2s1	-8.41	-8.41*	-35.0%*	i	i	KCNQ2 patch conf=i
COc1ccc(CN(C(=O)c2ccco2)c2ccccc2)cc1	0.07	i	·	·	·
O=C(COC(=O)/C(=C/c1cccs1)c1cccs1)NC(c1ccccc1)c1ccccc1	-8.64	-8.64*	i	i	i
c1ccc(Cn2nnnc2C(c2ccccc2)N2CCN(c3nc4ccccc4s3)CC2)cc1 (configuration not stated)	-7.94	-7.94*	-37.0%*	i	i	KCNQ2 patch conf=i
S=C(NCc1ccccc1)N1CCN(Cc2ccc3c(c2)OCO3)CC1	·	i	·	·	·
COc1cccc(-c2nc(-c3ccccc3)c(-c3ccccc3)[nH]2)c1OCC(=O)O	·	i	·	·	·
O=C(Nc1cccc(-c2csc(Nc3ccccc3)n2)c1)c1ccccc1	-6.8	-6.8*	i	i	i
COC(=O)c1c(NC(=O)Cc2cccs2)sc2c1CCCC2	-8.42	-8.42*	-30.0%*	i	i	KCNQ2 patch conf=i
CN(Cc1c(C(=O)N2CCc3ccccc3C2)nc2ccc(Cl)cn12)C(C1CC1)C1CC1	-7.87	-7.87*	-24.0%*	i	i	KCNQ2 patch conf=+
CCc1nn(CC(=O)NCCC2=CCCCC2)c(=O)c2cc3cc(F)ccc3n12	·	i	·	·	·
O=C(COC(=O)CC12CC3CC(CC(C3)C1)C2)Nc1cccnc1Cl	-7.33	-7.33*	-38.0%*	i	i	KCNQ2 patch conf=+
C[C@H]1CC[C@]2(O[C@H](CCO)C[C@@H](O)[C@@H]2O)O1	0.91	i	·	·	·
COc1cc(OC)cc(-c2nnc(SCc3ccc(C(=O)O)cc3)o2)c1	0.03	i	·	·	·
CCOc1cc(CNc2ccccc2)cc(Br)c1OCC(=O)NC(C)(C)C	-5.94	-5.94*	·	·	·
COc1cccc(-c2nc(CS(=O)(=O)CC(=O)NC3CCCC3)c(C)o2)c1	·	i	·	·	·
Cc1ccc(C(=O)/C=C/C(=O)c2ccc(C)cc2)cc1	-7.53	-7.53*	i	i	i
O=C(NC(Cc1ccccc1)C(=O)O)c1ccccc1 (configuration not stated)	·	i	·	·	·
OCC1(CCc2ccccc2)CCCN(CCCc2ccccc2)C1 (configuration not stated)	-6.62	-6.62*	-35.5%*	-33.5%*	-25.5%*	KCNQ2 patch conf=i
O=C(CNC(=S)N(Cc1ccccc1)Cc1cccnc1)NC1CCCCC1	·	i	·	·	·
CC1CCN(S(=O)(=O)c2cccc(C(=O)Nc3nncs3)c2)CC1	0.08	i	·	·	·
COc1ccc(Cl)cc1NC(=O)CN(C)C(=O)c1cc2ccccc2cc1O	0.84	i	·	·	·
COc1cc(CN2CCN(Cc3ccc(C)cc3)C(CCO)C2)cc(OC)c1O (configuration not stated)	·	i	·	·	·
NC(=O)CCn1c2ccccc2c2ccccc21	0.2	i	·	·	·
COc1ccc(CCNCc2c(OC)ccc3ccccc23)cc1OC	0.43	i	·	·	·
CCN(CC)CCNC(=O)c1cc2c(-c3ccc(Cl)cc3)nn(C)c2s1	·	i	·	·	·
Cc1ccc(N2CCN(S(=O)(=O)c3c(C)nc4scc(C)n4c3=O)CC2)c(C)c1	2.12	i	·	·	·
Cc1ccc(CSCCNC(=O)CSCc2ccc([N+](=O)[O-])cc2)cc1	·	i	·	·	·
CC1CCN(C(=O)CSc2nc3ccccc3c(=O)n2Cc2ccc3c(c2)OCO3)CC1	-7.33	-7.33*	i	i	i
O=C1CCCN1CCCNc1ccc2nnc(CCC(=O)N3CCN(c4ccc(F)cc4)CC3)n2n1	0.71	i	·	·	·

Compound activity: PubChem BioAssay, Johns Hopkins Ion Channel Center
